Laboratory results published in PubChem BioAssay (NCI).
About 79,000 compounds went through this panel and 15% of them were active in at least one assay; those are over-represented in the sample as a whole. No stated cut-off is given here; in the data, active means growth inhibition above about 70%; inactive means the rest. Where a SMILES comes first, the peptide text is derived from it. [ ]: non-standard residue; d: D form. The star is where a group is joined. ξ: configuration not given here. Cbz = O=C(OCc1ccccc1)*; ξP = O=C(O)C1CCCN1

Assays:
[1] = NCI Yeast Anticancer Drug Screen. Data for the rad50 strain (AID 155);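 further: 0% = growth of vehicle-only cultures of the same strain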; settings: S. cerevisiae rad50 strain growth inhibition; at 50.0 µM; hits give high values
Method in brief: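 Inhibition values express reduced yeast growth in compound-treated cultures relative to vehicle-treated controls.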

[2] = NCI Yeast Anticancer Drug Screen. Data for the mec2-1 strain (AID 157); settings: S. cerevisiae mec2-1 strain, at 50.0 µM, hits give high values
Method in brief: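 Test agents were screened against the mec2-1 yeast strain, with defined DNA repair or cell cycle alteration. Growth was scored as inhibition against vehicle-only controls.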

[3] = NCI Yeast Anticancer Drug Screen. Data for the sgs1 mgt1 strain (AID 161);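 further: 0% = growth of cultures given vehicle only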; settings: S. cerevisiae sgs1 mgt1 strain, at 50.0 µM, hits give high values
Method in brief: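 Genetically altered yeast, compound exposure, growth inhibition relative to vehicle.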

[4] = NCI Yeast Anticancer Drug Screen. Data for the cln2 rad14 strain (AID 165);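 further: 0% = growth equal to vehicle treated cultures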; settings: S. cerevisiae cln2 rad14 strain, at 50.0 µM, hits give high values
Method in brief: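 Growth of compound-exposed yeast (cln2 rad14 genotype) measured and expressed as inhibition relative to vehicle.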

[5] = NCI Yeast Anticancer Drug Screen. Data for the bub3 strain (AID 167); settings: S. cerevisiae bub3 mutant strain, at 50.0 µM, hits give high values
Method in brief: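 Steps: expose the mutant yeast strain to compound; grow alongside vehicle-treated cultures; measure growth; express inhibition against the vehicle cultures.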

[6] = NCI Yeast Anticancer Drug Screen. Data for the mlh1 rad18 strain (AID 175); settings: S. cerevisiae mlh1 rad18 strain growth inhibition; at 50.0 µM; hits give high values
Method in brief: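 In this whole-cell yeast screen, a strain with altered DNA damage repair is challenged with compound, and its growth is measured against matched vehicle-treated controls.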

Measured: growth inhibition

Cn1cnc2ncnc(Nc3ccc(Cl)cc3)c21
inactive: [1] 5.25% | [2] -16% | [3] 4% | [4] -24.2% | [5] 10% | [6] -6.1%

CC1(C)CNC[C@](C)(OCCCO[C@@]2(C)CNCC(C)(C)NC2=O)C(=O)N1
inactive: [1] -11.4% | [2] -33.5% | [3] -21.2% | [4] 25.6% | [5] 3.95% | [6] -9.45%

Cc1ccc(-c2oc(-c3ccc(C)cc3)c3cc(C)c(C)cc23)cc1
inactive: [1] 4.8% | [2] 13.5% | [3] -6.7% | [4] 8.5% | [5] -8.6% | [6] -4.6%

CCCN1CCc2c([nH]c3cc(OC)ccc23)C1C (stereo not given)
inactive: [1] 27.9% | [2] -4.15% | [3] -5.05% | [4] 1.9% | [5] 7.35% | [6] 3.2%

Cc1cc(C)c(S(N)(=O)=O)c(C)c1
inactive: [1] -1.2% | [2] -16.6% | [3] -28.2% | [4] -5.4% | [5] -15.1% | [6] -0.8%

CC1(C)OC(C)(C)c2c1nnc(-c1ccccc1[N+](=O)[O-])[n+]2[O-]
inactive: [1] 8.1% | [2] 11.5% | [3] 22.4% | [4] 12.8% | [5] 26.9% | [6] 14.1%

O=C1c2ccccc2C(=O)N1Cc1ccc(CN2C(=O)c3ccccc3C2=O)cc1
inactive: [1] -9% | [2] -3.75% | [3] -16% | [4] -12.2% | [5] -1.55% | [6] -11.1%

COc1ccc(CC(N)C(=O)N(C)C2C(CO)OC(n3cnc4c(N(C)C)ncnc43)C2O)cc1 (stereo not given)
inactive: [1] 5.3% | [2] -10.8% | [3] -8.7% | [4] -25.7% | [5] 2.3% | [6] -7.45%

O=[N+]([O-])c1ccc(COP(=O)(O)OCc2ccc([N+](=O)[O-])cc2)cc1
inactive: [1] -1.5% | [2] 10.9% | [3] 13.1% | [4] -9.55% | [5] 11.2% | [6] 15.4%

Nc1ccc(C(=O)NO)c(O)c1
inactive: [1] 6.2% | [2] 18.9% | [3] -7.55% | [4] -41.8% | [5] 18.7% | [6] -6%

O=NN(CCCl)C(=O)NCCc1cccc[n+]1[O-]
inactive: [1] 2.6% | [2] 14.3% | [3] -14.1% | [4] -5.75% | [5] -2.45% | [6] -57.6%

Nc1cc2cn[nH]c2cc1N
inactive: [1] -10.6% | [2] 4.75% | [3] 4.4% | [4] -8.75% | [5] 9.3% | [6] 25.6%

COc1cccc(C=Nc2cc(C)ccn2)c1O.COc1cccc(C=Nc2cc(C)ccn2)c1O.[Cu]
inactive: [1] 3.45% | [2] -7.75% | [3] 9.75% | [4] 14.2% | [5] -11.6% | [6] 38.6%

CC(C(=O)O)C1Nc2ccccc2NC1=O (stereo not given)
inactive: [1] 13.4% | [2] 28.6% | [3] 7.05% | [4] -12.4% | [5] -18.7% | [6] 0.3%

COc1cc(/C=C(\C#N)C(N)=C(C#N)C#N)cc(O)c1O
inactive: [1] -32.5% | [2] -20.8% | [3] -19.6% | [4] 0.65% | [5] -24.3% | [6] -18.8%

O=C(CNC(=O)OCc1ccccc1)NCC(=O)N1CCCC1C(=O)O (stereo not drawn) (Cbz-Gly-Gly-[ξP]-OH)
inactive: [1] -1.6% | [2] 1.15% | [3] -4.45% | [4] 0.25% | [5] -3.65% | [6] -23.6%

COc1ccc2ccccc2c1C1=NC(C)(C)CO1
inactive: [1] -6.65% | [2] -18.6% | [3] 2.6% | [4] 18.5% | [5] -3.8% | [6] -16.6%

Cc1c(Br)cc(Br)c(O)c1Br
inactive: [1] 37.3% | [2] 26.9% | [3] 23.7% | [4] -29.4% | [5] 9.1% | [6] 31.1%

O=C(O)c1nc(-c2ccc(S(=O)(=O)O)cc2)[nH]c1C(=O)O
inactive: [1] -7.15% | [2] -0.25% | [3] 14% | [4] -24.8% | [5] -6.05% | [6] -3.6%

CC(=O)c1ccc(NC(=O)/C(=N\NC(N)=O)C(C#N)CC(C)(C)C=O)cc1 (stereo not given)
inactive: [1] 29.3% | [2] 17.4% | [3] -2.55% | [4] 21.1% | [5] 33.6% | [6] 16.6%
